Tests used:
Test in all cases: log2 ratio of Biotin-Ahx-Ub-VS probe labelling (fragment/DMSO); higher = less target engagement (more negative = stronger competition), active = hit call of the paper (q ≤ 0.05, log2 ratio ≤ -1)
Details in all cases: compound concentration: 200 uM; treatment time: 3 h
USP34 = USP34 (UniProt Q70CQ2)
Summary of the method: (§1)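 Fragment (200 µM) or vehicle was incubated for 3 h with triplicate HEK293T lysate samples of 495 µg, which were then treated with Biotin-Ahx-Ub-VS at 0.5 µM final for 1 h. Labelled DUBs were enriched on NeutrAvidin, digested with LysC and trypsin, and analysed by diaPASEF LC-MS/MS. Values are average log2 fragment/vehicle ratios from an unpaired t-test on global-median-normalised Spectronaut label-free quantities, using proteins with ≥2 unique peptides.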

USP36 = target: T1, USP36 (UniProt Q9P275)
T1 sequence (whole entry): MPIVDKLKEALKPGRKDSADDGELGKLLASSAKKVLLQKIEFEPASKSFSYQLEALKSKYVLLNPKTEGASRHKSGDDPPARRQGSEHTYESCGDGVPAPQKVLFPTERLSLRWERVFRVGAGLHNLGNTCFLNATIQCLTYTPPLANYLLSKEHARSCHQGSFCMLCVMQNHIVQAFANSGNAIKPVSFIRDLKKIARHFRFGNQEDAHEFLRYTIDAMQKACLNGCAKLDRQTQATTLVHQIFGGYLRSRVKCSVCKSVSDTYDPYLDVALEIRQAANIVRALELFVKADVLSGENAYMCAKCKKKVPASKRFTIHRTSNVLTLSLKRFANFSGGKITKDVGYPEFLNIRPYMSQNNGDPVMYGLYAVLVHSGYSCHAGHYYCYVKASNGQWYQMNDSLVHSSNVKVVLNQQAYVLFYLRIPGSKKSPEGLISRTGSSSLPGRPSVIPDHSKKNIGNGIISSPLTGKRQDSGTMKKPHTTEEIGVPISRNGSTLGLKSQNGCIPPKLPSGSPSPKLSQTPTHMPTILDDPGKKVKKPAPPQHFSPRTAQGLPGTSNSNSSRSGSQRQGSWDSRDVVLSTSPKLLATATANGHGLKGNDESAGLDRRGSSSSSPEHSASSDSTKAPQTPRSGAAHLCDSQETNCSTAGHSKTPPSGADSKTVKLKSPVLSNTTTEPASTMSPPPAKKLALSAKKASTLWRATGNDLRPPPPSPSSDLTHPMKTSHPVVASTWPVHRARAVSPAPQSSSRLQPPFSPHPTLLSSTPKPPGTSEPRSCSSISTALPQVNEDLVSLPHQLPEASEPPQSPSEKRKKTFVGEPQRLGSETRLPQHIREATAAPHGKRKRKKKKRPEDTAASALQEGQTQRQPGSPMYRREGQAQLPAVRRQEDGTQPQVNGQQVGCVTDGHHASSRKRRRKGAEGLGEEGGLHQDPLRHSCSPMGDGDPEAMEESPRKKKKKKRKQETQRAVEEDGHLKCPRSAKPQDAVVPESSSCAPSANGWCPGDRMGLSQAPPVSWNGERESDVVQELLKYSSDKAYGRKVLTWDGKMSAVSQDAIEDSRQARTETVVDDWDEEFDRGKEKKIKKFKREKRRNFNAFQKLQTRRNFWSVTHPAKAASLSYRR
Summary of the method: as §1

USP38 = target: T2, USP38 (UniProt Q8NB14)
T2 sequence (whole entry): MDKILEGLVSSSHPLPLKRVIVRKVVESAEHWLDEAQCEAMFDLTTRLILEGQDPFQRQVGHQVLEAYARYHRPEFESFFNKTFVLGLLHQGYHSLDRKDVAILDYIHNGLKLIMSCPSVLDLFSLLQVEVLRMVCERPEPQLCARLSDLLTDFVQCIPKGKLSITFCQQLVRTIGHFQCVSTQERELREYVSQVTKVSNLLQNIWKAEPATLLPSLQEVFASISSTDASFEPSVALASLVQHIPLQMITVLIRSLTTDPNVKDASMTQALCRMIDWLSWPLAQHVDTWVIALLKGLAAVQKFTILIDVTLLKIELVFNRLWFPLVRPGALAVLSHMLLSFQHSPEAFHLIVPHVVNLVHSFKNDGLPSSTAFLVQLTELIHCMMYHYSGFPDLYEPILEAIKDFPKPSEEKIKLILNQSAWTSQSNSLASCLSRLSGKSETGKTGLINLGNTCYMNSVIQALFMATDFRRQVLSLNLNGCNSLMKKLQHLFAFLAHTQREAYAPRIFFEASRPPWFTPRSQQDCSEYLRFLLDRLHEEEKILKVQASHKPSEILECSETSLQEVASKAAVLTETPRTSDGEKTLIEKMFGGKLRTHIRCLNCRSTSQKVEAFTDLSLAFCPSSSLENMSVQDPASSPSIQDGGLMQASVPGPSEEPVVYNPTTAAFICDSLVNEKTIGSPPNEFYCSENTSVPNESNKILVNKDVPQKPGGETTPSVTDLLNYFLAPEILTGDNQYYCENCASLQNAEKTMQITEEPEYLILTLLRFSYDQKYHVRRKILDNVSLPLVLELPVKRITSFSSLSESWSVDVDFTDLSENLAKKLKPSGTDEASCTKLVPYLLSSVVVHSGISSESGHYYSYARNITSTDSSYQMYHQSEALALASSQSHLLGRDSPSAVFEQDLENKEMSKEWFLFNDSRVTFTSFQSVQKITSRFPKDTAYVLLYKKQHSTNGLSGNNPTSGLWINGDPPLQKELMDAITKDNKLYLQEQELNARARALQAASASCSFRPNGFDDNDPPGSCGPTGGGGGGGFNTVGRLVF
Summary of the method: as §1

USP39 = target: T3, USP39 (UniProt Q53GS9)
T3 sequence (whole entry): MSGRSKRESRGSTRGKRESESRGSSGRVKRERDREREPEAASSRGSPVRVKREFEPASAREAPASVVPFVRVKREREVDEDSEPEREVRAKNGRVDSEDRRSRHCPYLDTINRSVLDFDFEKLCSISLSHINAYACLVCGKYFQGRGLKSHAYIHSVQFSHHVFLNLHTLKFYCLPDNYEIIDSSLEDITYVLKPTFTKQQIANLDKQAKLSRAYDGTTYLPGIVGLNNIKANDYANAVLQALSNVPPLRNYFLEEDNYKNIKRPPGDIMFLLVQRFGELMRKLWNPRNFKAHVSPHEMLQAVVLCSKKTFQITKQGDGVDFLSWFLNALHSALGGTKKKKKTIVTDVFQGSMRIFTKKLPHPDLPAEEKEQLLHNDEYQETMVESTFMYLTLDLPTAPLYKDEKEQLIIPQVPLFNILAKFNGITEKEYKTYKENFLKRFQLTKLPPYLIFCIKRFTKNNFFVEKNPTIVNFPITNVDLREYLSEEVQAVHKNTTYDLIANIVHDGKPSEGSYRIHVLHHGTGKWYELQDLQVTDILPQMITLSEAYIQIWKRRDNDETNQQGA
Summary of the method: as §1

USP4 = target: T4, USP4 (UniProt Q13107)
T4 sequence (whole entry): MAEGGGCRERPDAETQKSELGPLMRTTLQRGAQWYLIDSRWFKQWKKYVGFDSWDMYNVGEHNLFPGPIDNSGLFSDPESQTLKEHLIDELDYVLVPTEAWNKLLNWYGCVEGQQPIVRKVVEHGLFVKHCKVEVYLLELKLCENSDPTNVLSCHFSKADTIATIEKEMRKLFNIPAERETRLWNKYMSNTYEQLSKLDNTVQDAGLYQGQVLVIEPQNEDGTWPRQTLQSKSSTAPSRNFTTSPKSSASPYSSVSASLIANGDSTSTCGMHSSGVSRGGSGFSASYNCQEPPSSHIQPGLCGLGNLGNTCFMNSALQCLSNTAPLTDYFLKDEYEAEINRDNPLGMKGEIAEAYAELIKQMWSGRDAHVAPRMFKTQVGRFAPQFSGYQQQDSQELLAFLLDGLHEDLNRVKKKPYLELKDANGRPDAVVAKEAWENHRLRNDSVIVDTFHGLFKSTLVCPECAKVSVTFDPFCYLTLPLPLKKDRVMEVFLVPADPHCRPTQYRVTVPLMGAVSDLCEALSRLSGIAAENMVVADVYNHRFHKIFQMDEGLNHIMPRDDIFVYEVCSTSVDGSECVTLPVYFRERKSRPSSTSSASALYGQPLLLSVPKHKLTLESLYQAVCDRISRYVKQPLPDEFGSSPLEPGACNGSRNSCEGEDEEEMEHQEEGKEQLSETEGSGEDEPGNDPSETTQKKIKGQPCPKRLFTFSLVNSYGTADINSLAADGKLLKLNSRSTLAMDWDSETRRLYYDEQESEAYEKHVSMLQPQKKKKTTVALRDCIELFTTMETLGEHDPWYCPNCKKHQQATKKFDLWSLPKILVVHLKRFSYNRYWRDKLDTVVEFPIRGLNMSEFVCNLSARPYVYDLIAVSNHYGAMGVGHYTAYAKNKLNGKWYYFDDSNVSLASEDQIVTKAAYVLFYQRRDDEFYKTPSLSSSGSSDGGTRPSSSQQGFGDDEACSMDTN
Summary of the method: as §1

Measured: log2 ratio of Biotin-Ahx-Ub-VS probe labelling

Sequence of USP34 (Q70CQ2 whole entry, the tested form may be a part): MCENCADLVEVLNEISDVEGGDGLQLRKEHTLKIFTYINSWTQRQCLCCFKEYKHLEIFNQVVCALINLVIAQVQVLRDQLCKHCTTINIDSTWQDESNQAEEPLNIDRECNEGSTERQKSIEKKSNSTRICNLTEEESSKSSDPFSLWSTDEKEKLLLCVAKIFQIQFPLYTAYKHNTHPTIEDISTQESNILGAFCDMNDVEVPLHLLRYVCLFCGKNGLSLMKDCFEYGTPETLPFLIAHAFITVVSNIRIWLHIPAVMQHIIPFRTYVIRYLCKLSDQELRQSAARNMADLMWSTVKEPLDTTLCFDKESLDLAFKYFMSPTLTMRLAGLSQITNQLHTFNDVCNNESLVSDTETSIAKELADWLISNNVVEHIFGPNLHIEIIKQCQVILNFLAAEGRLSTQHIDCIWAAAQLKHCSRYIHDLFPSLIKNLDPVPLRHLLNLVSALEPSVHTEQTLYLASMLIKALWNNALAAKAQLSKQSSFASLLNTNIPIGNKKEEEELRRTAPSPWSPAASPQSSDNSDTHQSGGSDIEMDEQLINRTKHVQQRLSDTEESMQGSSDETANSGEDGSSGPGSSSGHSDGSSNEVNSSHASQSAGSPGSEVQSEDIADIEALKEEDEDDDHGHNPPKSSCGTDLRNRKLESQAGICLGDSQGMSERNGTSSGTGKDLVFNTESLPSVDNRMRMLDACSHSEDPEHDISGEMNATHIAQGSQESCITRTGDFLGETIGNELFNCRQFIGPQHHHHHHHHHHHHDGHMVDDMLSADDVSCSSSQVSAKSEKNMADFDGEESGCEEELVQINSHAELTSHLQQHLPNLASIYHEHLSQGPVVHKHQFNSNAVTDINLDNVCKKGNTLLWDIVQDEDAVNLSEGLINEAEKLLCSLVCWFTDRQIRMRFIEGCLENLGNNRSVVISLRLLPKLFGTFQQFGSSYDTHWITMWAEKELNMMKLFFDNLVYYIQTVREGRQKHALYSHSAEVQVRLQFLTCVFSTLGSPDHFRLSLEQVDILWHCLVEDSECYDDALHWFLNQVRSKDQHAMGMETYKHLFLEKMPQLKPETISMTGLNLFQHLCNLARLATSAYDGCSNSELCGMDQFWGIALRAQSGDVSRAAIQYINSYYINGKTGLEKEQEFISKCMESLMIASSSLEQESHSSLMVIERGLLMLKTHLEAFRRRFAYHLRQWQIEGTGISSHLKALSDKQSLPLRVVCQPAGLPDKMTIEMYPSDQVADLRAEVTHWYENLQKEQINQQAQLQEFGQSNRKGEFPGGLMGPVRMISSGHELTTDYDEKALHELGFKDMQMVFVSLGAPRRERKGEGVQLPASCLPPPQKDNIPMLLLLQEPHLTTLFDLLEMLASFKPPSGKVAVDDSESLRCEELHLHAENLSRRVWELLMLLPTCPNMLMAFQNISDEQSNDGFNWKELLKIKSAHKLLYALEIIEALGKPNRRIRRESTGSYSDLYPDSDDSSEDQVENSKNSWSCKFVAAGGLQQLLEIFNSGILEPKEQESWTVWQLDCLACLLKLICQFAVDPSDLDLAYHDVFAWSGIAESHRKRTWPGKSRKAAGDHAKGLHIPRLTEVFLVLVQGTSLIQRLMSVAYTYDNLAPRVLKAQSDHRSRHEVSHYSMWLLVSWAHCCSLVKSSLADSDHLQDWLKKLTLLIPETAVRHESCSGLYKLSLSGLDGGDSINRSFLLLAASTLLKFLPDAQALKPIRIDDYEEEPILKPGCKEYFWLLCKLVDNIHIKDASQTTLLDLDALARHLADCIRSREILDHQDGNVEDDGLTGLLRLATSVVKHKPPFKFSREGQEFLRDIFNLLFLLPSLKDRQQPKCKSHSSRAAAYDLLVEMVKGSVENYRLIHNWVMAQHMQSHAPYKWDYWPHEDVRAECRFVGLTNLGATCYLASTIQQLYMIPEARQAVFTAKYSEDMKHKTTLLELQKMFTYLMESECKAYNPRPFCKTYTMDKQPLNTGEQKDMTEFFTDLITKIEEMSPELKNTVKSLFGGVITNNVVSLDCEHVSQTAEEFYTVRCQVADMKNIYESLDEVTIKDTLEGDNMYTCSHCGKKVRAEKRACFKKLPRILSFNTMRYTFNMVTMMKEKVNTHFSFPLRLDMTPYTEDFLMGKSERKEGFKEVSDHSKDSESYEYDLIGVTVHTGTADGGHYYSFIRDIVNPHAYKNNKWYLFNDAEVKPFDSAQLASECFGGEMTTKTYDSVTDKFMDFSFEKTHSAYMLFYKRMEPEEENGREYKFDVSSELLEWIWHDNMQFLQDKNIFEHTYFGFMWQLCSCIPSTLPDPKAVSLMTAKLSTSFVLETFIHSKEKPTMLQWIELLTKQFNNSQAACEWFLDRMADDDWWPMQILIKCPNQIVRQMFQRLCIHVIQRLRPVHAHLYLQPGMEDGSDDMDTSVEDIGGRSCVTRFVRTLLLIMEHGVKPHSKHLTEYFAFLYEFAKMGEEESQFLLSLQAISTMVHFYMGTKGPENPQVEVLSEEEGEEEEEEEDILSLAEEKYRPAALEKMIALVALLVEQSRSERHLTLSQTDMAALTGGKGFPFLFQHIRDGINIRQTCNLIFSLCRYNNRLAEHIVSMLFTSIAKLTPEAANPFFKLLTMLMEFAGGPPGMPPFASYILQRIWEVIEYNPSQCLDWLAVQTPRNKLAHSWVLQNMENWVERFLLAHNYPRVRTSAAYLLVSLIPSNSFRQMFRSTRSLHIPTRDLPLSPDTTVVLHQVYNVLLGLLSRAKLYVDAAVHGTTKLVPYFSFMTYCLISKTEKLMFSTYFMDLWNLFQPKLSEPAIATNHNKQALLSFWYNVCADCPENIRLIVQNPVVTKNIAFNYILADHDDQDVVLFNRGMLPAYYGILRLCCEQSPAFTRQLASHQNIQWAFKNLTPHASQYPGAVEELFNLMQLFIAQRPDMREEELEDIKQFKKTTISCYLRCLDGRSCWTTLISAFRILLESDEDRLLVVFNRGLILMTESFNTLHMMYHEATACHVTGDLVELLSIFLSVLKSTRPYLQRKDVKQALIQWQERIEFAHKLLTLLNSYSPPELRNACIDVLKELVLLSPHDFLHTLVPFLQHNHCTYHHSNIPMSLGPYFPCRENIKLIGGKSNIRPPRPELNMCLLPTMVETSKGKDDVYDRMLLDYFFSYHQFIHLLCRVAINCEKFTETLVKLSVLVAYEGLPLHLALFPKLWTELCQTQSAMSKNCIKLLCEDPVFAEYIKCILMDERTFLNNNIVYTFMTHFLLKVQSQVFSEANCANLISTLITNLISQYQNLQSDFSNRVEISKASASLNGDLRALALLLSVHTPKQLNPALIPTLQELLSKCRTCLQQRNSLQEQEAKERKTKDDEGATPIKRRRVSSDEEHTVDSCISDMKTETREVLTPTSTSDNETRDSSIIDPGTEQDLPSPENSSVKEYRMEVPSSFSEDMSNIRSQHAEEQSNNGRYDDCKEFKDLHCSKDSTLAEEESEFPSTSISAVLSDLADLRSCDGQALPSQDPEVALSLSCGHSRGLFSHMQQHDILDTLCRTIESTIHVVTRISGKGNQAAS

O=C(CCl)N1CCC(=C(F)CO)C1
inactive: USP34 0.0842 | USP36 -0.125 | USP38 0.0909 | USP39 0.212 | USP4 0.218
